The values that follow come from PubChem BioAssay (Tox21).

Experiment [1] concerns the target Thyrotropin-releasing hormone receptor (Homo sapiens) (UniProt P34981). As to the kind of experiment: qHTS assay to identify small molecule agonists of the thyrotropin-releasing hormone receptor (TRHR) signaling pathway (AID 1346891; calls by dose curve;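 also: HEK293 cells expressing TRHR with calcium dye readout; series mostly up to about 58 µM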). Put shortly:
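Cells: TRHR-Hek293, seeded and incubated 18 h. Dye loading: 2 h at 37 °C. Compound added from DMSO stock by pin tool. Read-out: kinetic calcium fluorescence over 3 min.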

A short description of experiment [2]: Human pregnane X receptor (PXR) small molecule agonists, qHTS cell viability counter screen (AID 1346977). Also: nearly all actives have a fitted effect of over 50% in size. Put shortly:
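Cytotoxicity counter screen run in the same wells as the PXR luciferase assay, using PXR-Luc HepG2 cells in charcoal-stripped serum medium. Viability: CellTiter-Fluor fluorescence after 24hr compound treatment.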
Background: qHTS replaces the single test concentration by a dilution series.

Experiment [3] in a line: Caspase-3/7 induction in CHO-K1 cells by small molecules, qHTS cell viability counter screen (AID 1346979). Also: nearly all actives have a fitted effect of over 35% in size. Put shortly:
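Cytotoxicity counter screen run in parallel with the caspase-3/7 assay: CHO-K1 cells, 16hr compound treatment at 37C, then CellTiter-Fluor for 1hr before fluorescence reading.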

Experiment [4] can be described thus: Caspase-3/7 induction in CHO-K1 cells by small molecules, qHTS assay (AID 1346980). Also: nearly all actives have a fitted effect of over 15% in size. In short, it runs like this: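 Luminescent Caspase-Glo 3/7 read (30min, room temperature) quantified apoptosis induction. Cells were wild-type CHO-K1, treated with compound for 17hr at 37 C and 5% CO2.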
The nature of experiment [5]: Caspase-3/7 induction in HepG2 cells by small molecules, qHTS cell viability counter screen (AID 1346981). Also: series mostly up to about 92 µM; nearly all actives have a fitted effect of over 30% in size. In short, it runs like this: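 After a 5-hr attachment period at 37 C and 5% CO2, wild-type HepG2 cells received compounds in DMSO. Sixteen hours later CellTiter-Fluor was dispensed and the fluorescent signal quantified after a further hour.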
The target in experiment [6] is Cytochrome P450 2C19 (Homo sapiens) (UniProt P33261). As to the kind of experiment: Cytochrome P450 Family 2 Subfamily C Member 19 (CYP2C19) small molecule antagonists: luciferase reporter qHTS assay (AID 1671197). Also: nearly all actives have a fitted effect of over 65% in size. Also: potency is read from the fitted curve at half-maximal effect. In short, it runs like this: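 P450-Glo CYP2C19 screening system; proluciferin substrate; DMSO compound stocks; 10 min RT preincubation; NADPH regeneration, 1 h at 37C; luciferin detection reagent, 20 min RT; luminescence as RLU.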
(In general: Reporter assays use an easily measured gene product as a stand-in for the process of interest.)

For experiment [7], the target named is Cytochrome P450 2C9 (Homo sapiens) (UniProt P11712). As to the kind of experiment: Cytochrome P450 Family 2 Subfamily C Member 9 (CYP2C9) small molecule antagonists: luciferase reporter qHTS assay (AID 1671198). Also: nearly all actives have a fitted effect of over 50% in size. Also: potency is read from the fitted curve at half-maximal effect. In short, it runs like this: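 Enzyme-substrate mix preincubated with compound 10 min at room temperature; reaction started with NADPH regeneration solution, 1 h 37C. Luminescent luciferin product read after 20 min detection reagent.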

Experiment [8] addresses Cytochrome P450 1A2 (Homo sapiens) (UniProt P05177). As to the kind of experiment: Cytochrome P450 Family 1 Subfamily A Member 2 (CYP1A2) small molecule antagonists: luciferase reporter qHTS assay (AID 1671199). Also: nearly all actives have a fitted effect of over 50% in size. Also: potency is read from the fitted curve at half-maximal effect. Put shortly:
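Room-temperature CYP1A2 reaction with proluciferin substrate: compounds added from DMSO, 10 min preincubation, NADPH regeneration for 1 h. Luciferin detection reagent then added; luminescence recorded as RLU.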

In experiment [9] the target is Voltage-gated inwardly rectifying potassium channel KCNH2 (Homo sapiens) (UniProt Q12809). As to the kind of experiment: Human Ether-a-go-go-Related Gene (hERG) channel small molecule antagonists: fluorescence cell-based qHTS assay (AID 1671200). Also: nearly all actives have a fitted effect of over 50% in size. Also: potency is read from the fitted curve at half-maximal effect. Put shortly: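 Fluorescence at 540 nm emission (480 nm excitation) was recorded kinetically for 2 min at 1-second intervals once the thallium-containing stimulus reached cells previously loaded with FluxOR II dye.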

The target of experiment [10] is Cytochrome P450 3A4 (Homo sapiens) (UniProt P08684). As to the kind of experiment: Cytochrome P450 Family 3 Subfamily A Member 4 (CYP3A4) small molecule antagonists: luciferase reporter qHTS assay (AID 1671201). Also: nearly all actives have a fitted effect of over 50% in size. Also: potency is read from the fitted curve at half-maximal effect. In short, it runs like this: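 qHTS, 1536-well. CYP3A4 + proluciferin substrate, cpd 10 min RT → NADPH regen 1 h RT → detection reagent 20 min → luminescence (RLU). Ketoconazole positive control.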

For experiment [11], the target named is Nuclear receptor subfamily 1 group I member 2 (Homo sapiens) (UniProt O75469). As to the kind of experiment: Human pregnane X receptor (PXR) small molecule agonists, qHTS assay (AID 1346982). Also: nearly all actives have a fitted effect of over 35% in size. Also: potency is read from the fitted curve at half-maximal effect. In short, it runs like this: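 Tox21 qHTS; PXR-Luc HepG2; compounds pinned from DMSO; 24 hr, 37 C; ONE-Glo luciferase detection, 30 min room temperature.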
Experiment [12] addresses Cytochrome P450 2D6 (Homo sapiens) (UniProt P10635). The experiment is described as follows: Cytochrome P450 Family 2 Subfamily D Member 6 (CYP2D6) small molecule antagonists: luciferase reporter qHTS assay (AID 1671196). Also: nearly all actives have a fitted effect of over 50% in size. Also: potency is read from the fitted curve at half-maximal effect. Put shortly: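 Room-temperature luminescent CYP2D6 activity assay: compound preincubated 10 min with enzyme–substrate mix, NADPH-initiated reaction 1 h, detection reagent 20 min before reading.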

A short description of experiment [13]: Caspase-3/7 induction in HepG2 cells by small molecules, qHTS assay (AID 1346978). Also: nearly all actives have a fitted effect of over 15% in size. In short, it runs like this:
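Caspase-3/7 induction was measured by Caspase-Glo 3/7 luminescence (30 min, room temperature) after a 17 hr compound exposure of wild-type HepG2 cells seeded at 2,000 per well and pre-incubated 5 hr.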

The target in experiment [14] is Nuclear receptor subfamily 1 group I member 2 (Rattus norvegicus) (UniProt Q9R1A7). The experiment is described as follows: Rat pregnane X receptor (rPXR) activation by small molecules, qHTS assay (AID 1346983). Also: nearly all actives have a fitted effect of over 20% in size. As to conditions: rPXR luciferase reporter cells, One-Glo luminescence, 24 h; max activation: active compounds read high. Put shortly:
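Luminescent readout (One-Glo luciferase, 30 min room temperature) followed 24 hr compound treatment at 37 C of rPXR cells plated 2,000 per well and preincubated 5hr; qHTS format with compounds delivered in DMSO.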

Experiment [15] deals with Nuclear receptor subfamily 1 group I member 2 (Homo sapiens) (UniProt O75469). As to the kind of experiment: Human pregnane X receptor (PXR) activation by small molecules, qHTS assay (AID 1346985). Also: nearly all actives have a fitted effect of over 40% in size. Put shortly:
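DPX-2 cells (HepG2 co-transfected with a PXR response element and a CYP3A4-promoter luciferase construct) were seeded at 2,000 per well, rested 5 hr at 37C, then exposed to DMSO-dissolved compounds for 24 hr. Activation was read as luciferase luminescence.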

Experiment [16] shares this target. As to the kind of experiment: CYP3A4 induction through human pregnane X receptor (PXR) by small molecules, qHTS assay (AID 1346984). Also: nearly all actives have a fitted effect of over 40% in size. Put shortly: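 Cells (DPX-2; HepG2 with PXR element plus CYP3A4-promoter luciferase) settled 5hr, then were treated 24hr at 37C. A 3hr, 3uM-final Luciferin-IPA step preceded luminescence measurement with One-Glo.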

SMILES strings stand for the structures. A number with no mark means an inactive call. Inconclusive results are not listed. Activity calls are given as the source filed them. Unless noted, calls follow the shape of the dose curve; as a rule, active = well fitted curve in the direction sought with a large enough effect in the repeat runs; inconclusive = weak or mixed curves; inactive = no such curve, though single readings can be large; an effect the other way counts as inactive or inconclusive.
% is scaled to controls: 0 for no effect and ±100 for the full control effect.

Sequence of Cytochrome P450 2C9 (Homo sapiens) (P11712 whole entry, looked up): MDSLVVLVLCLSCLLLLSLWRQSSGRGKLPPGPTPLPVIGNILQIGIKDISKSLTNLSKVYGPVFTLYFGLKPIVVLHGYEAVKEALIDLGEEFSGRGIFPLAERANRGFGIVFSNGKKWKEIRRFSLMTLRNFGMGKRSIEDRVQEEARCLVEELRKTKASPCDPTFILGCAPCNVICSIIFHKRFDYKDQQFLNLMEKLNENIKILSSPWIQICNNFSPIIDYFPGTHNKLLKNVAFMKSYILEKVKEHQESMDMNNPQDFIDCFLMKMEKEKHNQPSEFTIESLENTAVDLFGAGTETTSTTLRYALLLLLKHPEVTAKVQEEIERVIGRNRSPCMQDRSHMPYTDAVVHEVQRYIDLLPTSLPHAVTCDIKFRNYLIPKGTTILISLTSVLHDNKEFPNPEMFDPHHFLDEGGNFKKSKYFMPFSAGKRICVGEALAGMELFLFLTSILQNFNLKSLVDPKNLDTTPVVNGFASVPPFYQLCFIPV
Sequence of Cytochrome P450 3A4 (Homo sapiens) (P08684 whole entry, looked up): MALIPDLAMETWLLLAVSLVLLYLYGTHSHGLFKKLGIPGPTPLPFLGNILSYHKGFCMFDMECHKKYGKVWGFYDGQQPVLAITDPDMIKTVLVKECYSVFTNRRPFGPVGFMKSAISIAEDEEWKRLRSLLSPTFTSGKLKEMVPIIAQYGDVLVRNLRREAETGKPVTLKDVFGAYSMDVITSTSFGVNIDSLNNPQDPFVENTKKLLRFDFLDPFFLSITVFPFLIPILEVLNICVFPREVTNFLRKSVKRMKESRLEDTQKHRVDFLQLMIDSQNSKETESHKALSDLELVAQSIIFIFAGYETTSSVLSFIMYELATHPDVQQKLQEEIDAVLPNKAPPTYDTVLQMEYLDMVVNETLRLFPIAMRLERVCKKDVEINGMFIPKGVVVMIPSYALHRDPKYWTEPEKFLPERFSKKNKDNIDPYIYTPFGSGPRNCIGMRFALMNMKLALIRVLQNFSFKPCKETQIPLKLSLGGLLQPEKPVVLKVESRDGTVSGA
Sequence of Cytochrome P450 1A2 (Homo sapiens) (P05177 whole entry, looked up): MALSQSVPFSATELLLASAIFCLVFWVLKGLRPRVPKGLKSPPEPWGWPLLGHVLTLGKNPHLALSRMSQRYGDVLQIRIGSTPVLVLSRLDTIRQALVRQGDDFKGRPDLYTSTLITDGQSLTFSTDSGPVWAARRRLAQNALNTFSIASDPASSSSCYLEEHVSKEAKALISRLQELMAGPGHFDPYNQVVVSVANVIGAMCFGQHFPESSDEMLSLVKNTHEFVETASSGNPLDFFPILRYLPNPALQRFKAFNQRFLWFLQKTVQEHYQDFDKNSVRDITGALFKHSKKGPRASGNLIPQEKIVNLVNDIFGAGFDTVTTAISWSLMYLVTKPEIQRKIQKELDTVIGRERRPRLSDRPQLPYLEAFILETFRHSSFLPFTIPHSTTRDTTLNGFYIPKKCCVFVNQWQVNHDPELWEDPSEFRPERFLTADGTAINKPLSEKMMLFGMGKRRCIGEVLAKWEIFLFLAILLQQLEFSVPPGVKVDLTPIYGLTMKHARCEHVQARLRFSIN
Sequence of Cytochrome P450 2C19 (Homo sapiens) (P33261 whole entry, looked up): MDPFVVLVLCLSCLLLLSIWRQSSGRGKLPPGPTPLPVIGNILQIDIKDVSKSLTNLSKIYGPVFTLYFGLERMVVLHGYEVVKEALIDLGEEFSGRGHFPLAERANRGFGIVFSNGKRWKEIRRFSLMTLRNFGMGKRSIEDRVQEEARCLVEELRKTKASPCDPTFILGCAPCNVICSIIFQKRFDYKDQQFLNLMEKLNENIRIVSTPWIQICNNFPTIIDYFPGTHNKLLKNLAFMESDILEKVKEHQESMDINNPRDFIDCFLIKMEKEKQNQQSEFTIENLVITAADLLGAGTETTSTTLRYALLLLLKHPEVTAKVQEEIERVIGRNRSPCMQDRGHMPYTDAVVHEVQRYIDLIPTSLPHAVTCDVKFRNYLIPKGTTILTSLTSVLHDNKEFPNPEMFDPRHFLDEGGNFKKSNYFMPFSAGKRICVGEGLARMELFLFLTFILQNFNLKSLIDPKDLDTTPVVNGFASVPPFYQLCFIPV
Sequence of Thyrotropin-releasing hormone receptor (Homo sapiens) (P34981 whole entry, looked up): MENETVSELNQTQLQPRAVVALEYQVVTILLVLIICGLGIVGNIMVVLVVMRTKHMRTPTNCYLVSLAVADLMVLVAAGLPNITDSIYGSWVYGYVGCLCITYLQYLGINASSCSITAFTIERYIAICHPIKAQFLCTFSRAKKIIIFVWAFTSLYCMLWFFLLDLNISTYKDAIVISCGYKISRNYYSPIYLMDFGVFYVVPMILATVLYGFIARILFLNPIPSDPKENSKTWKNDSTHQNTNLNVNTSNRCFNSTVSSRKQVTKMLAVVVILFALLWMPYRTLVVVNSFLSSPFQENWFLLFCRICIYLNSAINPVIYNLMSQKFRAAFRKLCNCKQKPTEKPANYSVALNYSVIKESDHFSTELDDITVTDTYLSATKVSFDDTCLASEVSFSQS
Sequence of Nuclear receptor subfamily 1 group I member 2 (Homo sapiens) (O75469 whole entry, looked up): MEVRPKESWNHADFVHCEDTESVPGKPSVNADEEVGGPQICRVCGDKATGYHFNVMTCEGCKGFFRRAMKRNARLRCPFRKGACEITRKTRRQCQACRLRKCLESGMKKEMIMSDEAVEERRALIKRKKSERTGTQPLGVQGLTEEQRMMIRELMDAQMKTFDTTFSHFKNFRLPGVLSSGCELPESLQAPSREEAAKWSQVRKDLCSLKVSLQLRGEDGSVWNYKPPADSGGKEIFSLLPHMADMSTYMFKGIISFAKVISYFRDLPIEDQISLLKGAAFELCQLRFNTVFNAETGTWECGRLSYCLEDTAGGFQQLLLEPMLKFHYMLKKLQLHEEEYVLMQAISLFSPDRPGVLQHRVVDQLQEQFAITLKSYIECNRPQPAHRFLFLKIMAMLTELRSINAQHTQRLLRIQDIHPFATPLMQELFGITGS
Sequence of Cytochrome P450 2D6 (Homo sapiens) (P10635 whole entry, looked up): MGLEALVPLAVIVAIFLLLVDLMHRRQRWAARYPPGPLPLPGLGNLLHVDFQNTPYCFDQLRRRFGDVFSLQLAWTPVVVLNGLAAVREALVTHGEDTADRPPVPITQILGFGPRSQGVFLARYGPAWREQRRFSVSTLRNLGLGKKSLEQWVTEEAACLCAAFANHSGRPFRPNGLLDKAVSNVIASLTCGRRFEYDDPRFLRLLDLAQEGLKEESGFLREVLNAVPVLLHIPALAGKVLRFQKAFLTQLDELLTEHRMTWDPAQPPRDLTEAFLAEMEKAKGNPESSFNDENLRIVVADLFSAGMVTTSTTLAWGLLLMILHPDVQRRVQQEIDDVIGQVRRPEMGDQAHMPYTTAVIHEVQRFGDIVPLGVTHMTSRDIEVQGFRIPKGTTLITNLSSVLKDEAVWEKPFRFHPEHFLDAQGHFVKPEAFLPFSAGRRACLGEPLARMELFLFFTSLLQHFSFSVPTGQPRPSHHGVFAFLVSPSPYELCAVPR
Sequence of Voltage-gated inwardly rectifying potassium channel KCNH2 (Homo sapiens) (Q12809 whole entry, looked up): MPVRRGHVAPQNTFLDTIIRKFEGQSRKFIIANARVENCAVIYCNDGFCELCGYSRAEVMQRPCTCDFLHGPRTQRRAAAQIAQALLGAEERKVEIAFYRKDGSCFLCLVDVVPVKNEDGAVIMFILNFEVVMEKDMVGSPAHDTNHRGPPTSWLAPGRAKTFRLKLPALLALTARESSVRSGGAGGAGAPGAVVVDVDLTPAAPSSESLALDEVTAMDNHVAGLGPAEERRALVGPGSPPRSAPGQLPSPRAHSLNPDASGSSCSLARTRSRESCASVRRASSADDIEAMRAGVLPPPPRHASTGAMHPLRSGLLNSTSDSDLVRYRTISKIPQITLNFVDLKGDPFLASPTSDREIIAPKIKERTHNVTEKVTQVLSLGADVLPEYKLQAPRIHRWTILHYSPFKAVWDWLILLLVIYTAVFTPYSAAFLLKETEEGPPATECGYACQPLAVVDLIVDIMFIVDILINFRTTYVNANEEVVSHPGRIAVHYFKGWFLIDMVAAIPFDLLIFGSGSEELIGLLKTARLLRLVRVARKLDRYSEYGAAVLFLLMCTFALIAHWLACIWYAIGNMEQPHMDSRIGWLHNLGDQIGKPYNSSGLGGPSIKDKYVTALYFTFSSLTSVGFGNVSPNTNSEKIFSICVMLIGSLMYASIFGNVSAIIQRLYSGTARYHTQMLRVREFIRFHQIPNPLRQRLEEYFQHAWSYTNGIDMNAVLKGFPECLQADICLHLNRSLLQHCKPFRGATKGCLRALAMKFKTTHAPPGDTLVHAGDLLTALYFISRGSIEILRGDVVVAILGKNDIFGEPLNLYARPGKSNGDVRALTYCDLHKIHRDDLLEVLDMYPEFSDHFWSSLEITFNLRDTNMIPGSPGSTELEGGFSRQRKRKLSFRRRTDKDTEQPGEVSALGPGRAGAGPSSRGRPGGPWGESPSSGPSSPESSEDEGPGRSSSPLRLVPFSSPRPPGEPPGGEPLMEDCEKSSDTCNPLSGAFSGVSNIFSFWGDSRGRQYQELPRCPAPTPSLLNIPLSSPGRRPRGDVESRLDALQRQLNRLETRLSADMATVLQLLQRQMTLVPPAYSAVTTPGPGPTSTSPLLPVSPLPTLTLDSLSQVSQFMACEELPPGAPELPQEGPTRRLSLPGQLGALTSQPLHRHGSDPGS
Sequence of Nuclear receptor subfamily 1 group I member 2 (Rattus norvegicus) (Q9R1A7 whole entry, looked up): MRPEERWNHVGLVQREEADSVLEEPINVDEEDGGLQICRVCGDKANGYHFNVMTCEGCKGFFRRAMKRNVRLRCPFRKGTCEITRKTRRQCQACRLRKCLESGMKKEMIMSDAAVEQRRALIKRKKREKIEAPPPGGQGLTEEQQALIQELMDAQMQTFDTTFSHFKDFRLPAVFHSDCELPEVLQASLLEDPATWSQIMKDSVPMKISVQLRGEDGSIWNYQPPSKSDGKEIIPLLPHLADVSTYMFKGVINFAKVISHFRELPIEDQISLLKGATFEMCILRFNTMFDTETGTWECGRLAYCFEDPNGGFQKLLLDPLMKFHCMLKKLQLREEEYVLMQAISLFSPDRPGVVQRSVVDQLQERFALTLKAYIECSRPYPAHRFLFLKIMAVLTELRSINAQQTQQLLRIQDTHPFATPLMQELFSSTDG

As to `COC(=O)c1cc(Cl)ccc1[N+](=O)[O-]`, the call in experiment [1] was inactive. Moreover, the Potency result in [2], in [3], in experiment [4], in [5], in [7] and in [9] was “inactive” each time. Further, the Potency result in [10] was “inactive”. The values for the Potency in [6] and in experiment [8] were 79.6 µM (active) and 7.96 µM (active), respectively.
As to `CCC(=O)O[C@@H]1C[C@H]2CC[C@]1(C)C2(C)C`, the call in experiment [1] was inactive. Moreover, the Potency result in [2], in [3], in experiment [4], in experiment [5], in experiment [11] and in experiment [12] was “inactive” throughout. The Potency entry in experiment [6], in [7], in experiment [8], in experiment [9] and in experiment [10] was “inactive” throughout.
With `O=C(c1ccco1)N1CCNCC1`, the compound was classed as inactive in [1]. The Potency result in experiment [2], in [3], in [5], in experiment [11], in [12] and in experiment [6] was “inactive” each time. Besides, the Potency result in experiment [7], in experiment [8], in experiment [9] and in [10] was “inactive” each time.
`Cc1ccc(NC=O)c(C)c1`: the call in [1] was inactive. Further, the Potency result in [2], in experiment [3], in [5], in experiment [11], in experiment [12] and in experiment [6] was “inactive” throughout. The Potency entry in [7] and in experiment [9] was “inactive” throughout. For the same compound, in [8], the Potency was 35.6 µM (active).
For `O=C(NC1CCN(CCc2c[nH]c3ccccc23)CC1)c1ccccc1`, in [1], the result was inactive. Besides, the Potency result in experiment [13], in [3], in experiment [4], in experiment [5], in [11] and in [15] was “inactive” each time. The Potency result in [6], in experiment [7] and in experiment [8] was “inactive” in each case. Besides, the max activation in experiment [14] was -9.19%. In addition, the Potency was 1.95 µM (active) in experiment [12] and 4.77 µM (active) in experiment [9].
On to `CC(C)=CCC[C@H](C)CCO`, for which, in experiment [1], the compound was classed as inactive. The Potency entry in experiment [13], in experiment [3], in experiment [4], in experiment [5], in experiment [11] and in experiment [12] was “inactive” each time. Moreover, in experiment [8], the Potency result is “inactive”. Also, the Potency was 71 µM (active) in [6] and 63.3 µM (active) in experiment [10].
Consider `CC[C@H](NC(C)C)[C@H](O)c1ccc(O)c2[nH]c(=O)ccc12`, for which, in experiment [1], the outcome was inactive. Moreover, the Potency entry in [2], in [4], in experiment [5], in [11], in experiment [16] and in [15] was “inactive” in each case. Moreover, the Potency result in [6], in experiment [7], in experiment [8] and in [10] was “inactive” each time. Further, the max activation in experiment [14] was -3.27%.
Regarding `COC(=O)C(C)(C)C`, the compound was called inactive in experiment [1]. In addition, the Potency entry in experiment [2], in [3], in experiment [4], in [5], in experiment [11] and in experiment [12] was “inactive” each time. Besides, the Potency result in experiment [10] is “inactive”. For the same compound, the values for the Potency in experiment [6] and in [8] were 32.2 µM (active) and 40.5 µM (active), respectively.
On to `Nc1ccc(-c2ccc(F)cc2)cc1`, for which the result in experiment [1] was inactive. Besides, the Potency entry in [2], in experiment [3], in [4], in experiment [5] and in experiment [9] was “inactive” in each case. The Potency in experiment [11] was 30.6 µM (active); in [6], 8.94 µM (active); in experiment [7], 14.2 µM (active); in experiment [8], 0.502 µM (active); in experiment [10], 11.2 µM (active).
For `O=C(O)c1ccncc1`, the compound was called inactive in experiment [1]. Moreover, the Potency result in experiment [13], in [3], in experiment [4] and in [5] was “inactive” throughout.
